Each structure is given as a SMILES string. Hit rate of the full screen: of about 2,100 compounds, about 650 (31%) were called active. About 16% were inconclusive and are not listed. The call rests on the fitted dose curve; in most records, active means well fitted inhibition curve with a large enough effect; inconclusive means small, poorly fitted or top-dose-only effect; inactive means flat fitted curve, though single readings scatter. The list shows a part of the results.
Potency means the concentration at half of the fitted maximal effect.

This assay can be described thus: qHTS for inhibitors of Vif-A3G interactions: Cherry picks. Further: nearly all actives have a fitted effect of over 80% in size. Conditions: HeLa A3G-eYFP + Vif (tagged APOBEC3G with the HIV-1 protein that degrades it), 24 h; Potency: eYFP fluorescence increase; series mostly up to 36.9 µM. The text has this:
The recent discovery and characterization of host restriction factors, which provide a potent defense to invading retroviruses, has provided new targets for antiviral drug development. APOBEC3G (A3G) and APOBEC3F (A3F) are potent cytidine deaminases that block HIV-1 replication; HIV-1 expresses the Vif protein, which counteracts A3G and A3F by binding to them and inducing their proteasomal degradation. The Vif-A3G and Vif-A3F interactions provide two potential targets for development of small molecules which can interfere with the ability of Vif to degrade A3G or A3F. […] To identify inhibitors that can interfere with Vif mediated degradation of A3G and A3F, we have developed Hela cell lines that stably express A3G or A3F tagged with eYFP at the C-terminal end (A3G-eYFP or A3F-eYFP, respectively) and Vif. In the absence of an inhibitor, Vif induces degradation of A3G-eYFP and A3F-eYFP, and the cells are not fluorescent. In the presence of an inhibitor, it is expected that Vif will be unable to degrade A3G-eYFP and/or A3F-eYFP, resulting in an increase in yellow fluorescence. In this assay, Vif A3G was screened against the cherry picks ordered from the MLSMR. NIH Chemical Genomics Center [NCGC] NIH Molecular Libraries Probe Centers Network [MLPCN] MLPCN Grant: MH093245 Assay Submitter (PI): Vinay Pathak, National Cancer Institute
A3G-Vif cells were harvested from T225 flask and resuspended in phenol free OPTI-MEM medium with 5% FBS. Then 5 uL of 140,000 cells/mL resuspended cells was dispensed into each well of low base Aurora COC 1,536-well plates (black walled, clear bottom) using a Multidrop Combi dispenser. After overnight culture at 37 deg C with 5% CO2, a total of 23 nL of compounds at 5 selected concentrations from the NPC or positive control (2 mM stock of MG132) in DMSO was transferred to each well of the assay plate using a pintool (Kalypsys, San Diego, CA), and the plates were further incubated at 37 deg C with 5% CO2 for 24 hours. After that, the plates were measured on Acumen Explorer (TTP Lab Tech). The fluorescence was detected by 488 nm/Ex and […].
A general note: In qHTS, concentration-response curves come from the screen itself.
Consider `CN1CCN(c2ccc(/C=C3\C(=O)NC(=S)N(c4cccc(Br)c4)C3=O)o2)CC1`, for which the Potency is 18.4 µM (active).

In the case of `CN1C(=O)C(=Cc2ccc(N3CCOCC3)o2)C(=O)N(C)C1=S`, the Potency was 20.6 µM (active).

Take `Cc1ccccc1-n1c(/C=C/c2ccc(N(C)C)cc2)nc2ccccc2c1=O`: the Potency is 5.8 µM (active).

With `Cc1cccc(CN2CCCC(C(=O)c3cccc(OC(C)C)c3)C2)n1` (stereo not drawn), the Potency entry was “inactive”.

As for `Cc1cccc(-n2c(/C=C/c3c(C)[nH]c4ccccc34)nc3ccccc3c2=O)c1`, the Potency was 16.4 µM (active).

As for `CC(=O)O[C@@]12CO[C@@H]1C[C@H](OC1OCC(O)C(O)C1O)[C@@]1(C)C(=O)[C@H](O)C3=C(C)[C@@H](OC(=O)[C@H](O)[C@@H](NC(=O)c4ccccc4)c4ccccc4)C[C@@](O)([C@@H](OC(=O)c4ccccc4)C12)C3(C)C` (stereo partly drawn), the Potency entry is “inactive”.

For `CN(C)c1ccc(/C=C/C=C2/C(=O)NC(=O)N(c3ccccc3)C2=O)cc1`, the Potency is 23.1 µM (active).

Take `O=c1[nH]c(CN2CC=C(c3ccccc3)CC2)nc2scc(-c3ccccc3)c12`: the Potency was 23.1 µM (active).

On to `C=C1C(=O)OC2C1CCC(C)C1(O)C=CC(=O)C21C` (stereo not drawn), for which the Potency entry was “inactive”.

Consider `CCN(CC)c1ccc(/C=C2\C(=O)NC(=S)N(C)C2=O)o1`, for which the Potency is 12.5 µM (active).

Consider `CCN(CC)c1ccc(N=Cc2c(O)n(CCC3=CCCCC3)c(=O)[nH]c2=O)cc1`, for which the Potency was 3.66 µM (active).

For the compound `O=Cc1c(C(=O)O)n(Cc2ccc(Cl)cc2)c2ccccc12`, the Potency is 20.6 µM (active).

Turning to `O=C1NC(=O)N(c2ccc3c(c2)OCO3)C(=O)/C1=C/c1ccc(N2CCCCC2)o1`, the Potency was 23.1 µM (active).

As to `Cc1cccc(N2C(=O)NC(=O)/C(=C\C=C\c3ccco3)C2=O)c1`, the Potency result is “inactive”.

As to `Cc1ccc(CNC(=O)c2ccccc2NC(=O)c2nsc3ccccc23)cc1`, the Potency is 20.6 µM (active).

In the case of `COc1ccc(-c2ccc(OC)c(OC)c2OC)cc1`, the Potency entry was “inactive”.

Turning to `C=CCn1c(O)c(C(C)=Nc2ccc(N(CC)CC)cc2)c(=O)[nH]c1=O`, the Potency result was “inactive”.

Consider `CCN(CC)c1ccc(/C=C2\C(=O)NC(=S)N(c3ccc(OC)cc3OC)C2=O)o1`, for which the Potency was 16.4 µM (active).

For `Cc1cc(N(CCCl)CCCl)ccc1C=Cc1ccncn1`, the Potency was 23.1 µM (active).

For the compound `O=C1NC(=O)N(c2ccc3c(c2)OCO3)C(=O)/C1=C\c1ccc(N2CCCCC2)o1`, the Potency was 20.6 µM (active).

Consider `COc1ccc(-n2c(/C=C/c3ccc(O)c(OC)c3)nc3ccccc3c2=O)cc1`, for which the Potency is 23.1 µM (active).

As to `Nc1ccc2c3c(cccc13)-c1ccccc1-2`, the Potency was 4.11 µM (active).

Turning to `O=C1NC(=S)SC1=Cc1ccc(N(CCCl)CCCl)cc1`, the Potency was 15.8 µM (active).

Take `COc1ccc(-n2cnc3cc(C(=O)N4CCC5(CC4)OCCO5)ccc32)cc1`: the Potency result was “inactive”.

Take `CN1C(=O)/C(=C/c2ccc(N3CCCCCC3)o2)C(=O)NC1=S`: the Potency is 15.8 µM (active).

In the case of `CCN(CC)c1ccc(C=C2C(=O)N(C)C(=S)N(C)C2=O)o1`, the Potency was 14 µM (active).

Regarding `N#CC1=C(N)Oc2c(c(=O)sc3ccccc23)C1c1cccnc1` (stereo not drawn), the Potency result is “inactive”.

Regarding `Cc1cccc(-n2c(/C=C/c3ccc([N+](=O)[O-])o3)nc3ccccc3c2=O)c1`, the Potency is 3.66 µM (active).

`O=C1CN=C(c2cccc(Br)c2)c2cc(Br)ccc2N1`: the Potency entry was “inactive”.

With `COCCCNC(=O)c1c(NC(=O)c2ccco2)n(Cc2ccccc2)c2nc3ccccc3nc12`, the Potency entry is “inactive”.

For `CN(C)c1ccc(C(=O)c2ccc(N(C)C)cc2)cc1`, the Potency result was “inactive”.

As to `O=C1/C(=C/c2ccc3c(c2)OCO3)SC(=S)N1CCC(=O)N(CCO)c1ccccc1`, the Potency was 23.1 µM (active).

For the compound `O=[N+]([O-])c1ccc(N2CCOCC2)c2c1no[n+]2[O-]`, the Potency result was “inactive”.

In the case of `COc1cc2c(cc1O)[C@@H]1Cc3ccc(OC)c(O)c3CN1CC2`, the Potency result was “inactive”.

As to `Cc1cc(C)cc(N2C(=O)NC(=O)/C(=C\C=C\c3ccco3)C2=O)c1`, the Potency result was “inactive”.

For the compound `Cc1c2ccncc2c(C)c2c1[nH]c1ccccc12`, the Potency was 14.6 µM (active).

With `O=c1c2ccccc2nc(/C=C/c2ccc([N+](=O)[O-])o2)n1-c1ccc(O)cc1`, the Potency was 15.8 µM (active).

Regarding `CCCCNC(=O)/C(C#N)=c1\s/c(=C\c2ccccc2OC(F)F)c(=O)n1CCCOC`, the Potency was 16.4 µM (active).

Regarding `CC(C)CCCn1c(O)c(/C=C2/C=CC=N2)c(=O)[nH]c1=O`, the Potency is 23.1 µM (active).

Consider `CCS(=O)(=O)N1N=C(c2cccc(NS(C)(=O)=O)c2)CC1c1ccccc1` (stereo not drawn), for which the Potency is 18.4 µM (active).

With `CC1=CC(=Cc2sc3ccccc3[n+]2C)C=C(C)O1`, the Potency was 6.51 µM (active).

Take `O=c1c2ccccc2nc(/C=C/c2ccccc2O)n1-c1ccc(Br)cc1`: the Potency is 20.6 µM (active).

Regarding `CCN(CC)c1ccc(N=Cc2c(O)n(Cc3ccccc3)c(=O)[nH]c2=O)cc1`, the Potency is 7.31 µM (active).

`CC(C)c1ccc(N2C(=O)NC(=O)/C(=C/C=C/c3ccco3)C2=O)cc1`: the Potency was 17.7 µM (active).

Consider `CCCCn1c(O)c(C(=O)/C=C/c2c[nH]c3ccccc23)c(=O)[nH]c1=O`, for which the Potency was 15.8 µM (active).

For `CCC(C)N1C(=O)/C(=C\c2ccc(N3CCCCCC3)cc2)C(=O)NC1=S` (stereo not drawn), the Potency entry is “inactive”.

For `CC(=O)OC1C2(CC3N4C(=O)C5(CO)SSC4(CC31O)C(=O)N5C)OC(C)C(C)(C)C2=O` (stereo not drawn), the Potency result was “inactive”.

Consider `CCN1C(=O)/C(=C/c2ccc(N(CC)CC)cc2OC)C(=O)NC1=S`, for which the Potency entry was “inactive”.

Turning to `COCCCn1c(=O)/c(=C\c2ccccc2OC(F)F)s/c1=C(/C#N)C(=O)NCCOC`, the Potency was 20.6 µM (active).

For the compound `CN1C(=O)C(=Cc2ccc(N3CCCCC3)o2)C(=O)N(C)C1=S`, the Potency is 7.31 µM (active).

Consider `C/C(=C\c1ccc(N(C)C)cc1)[N+](=O)[O-]`, for which the Potency entry is “inactive”.

Turning to `NC(=Nc1ccccc1)NN=Cc1c[nH]c2ccccc12`, the Potency entry is “inactive”.

On to `COC(=O)C1=C(C)N(Cc2ccco2)C(=O)/C1=C\c1ccc(N(C)C)cc1`, for which the Potency is 13 µM (active).

For `CN1/C(=C\C=C2C(=O)NC(=O)NC2=O)C(C)(C)c2ccccc21`, the Potency is 4.61 µM (active).

For the compound `CN1C(=O)/C(=C\c2ccc(N3CCCCC3)o2)C(=O)NC1=S`, the Potency was 17.7 µM (active).

As for `CC(C)c1ccc(N2C(=O)NC(=O)/C(=C\C=C\c3ccco3)C2=O)cc1`, the Potency is 17.7 µM (active).

Take `Cc1cc(/C=C2\C(=O)NC(=O)N(c3ccc(Br)cc3)C2=O)c(C)n1C`: the Potency entry is “inactive”.

As to `Cc1cc(N2CCCC2)ccc1C=C(C#N)C#N`, the Potency was 7.31 µM (active).

As for `O=c1nc(/C=C/c2ccc(Cl)cc2Cl)cc(C(F)(F)F)[nH]1`, the Potency entry was “inactive”.

`CC/C(=N\NC(=O)c1ccccc1O)c1c(O)n(Cc2ccccc2)c(=O)[nH]c1=O`: the Potency is 20.6 µM (active).

Consider `COCCNC(=O)c1c(NC(=O)c2ccc(Br)o2)n(Cc2ccccc2)c2nc3ccccc3nc12`, for which the Potency is 20.6 µM (active).

Turning to `CN1C(=O)C(=Cc2ccc(N3CCOCC3)o2)C(=O)N(C)C1=O`, the Potency is 23.1 µM (active).

For the compound `Cc1cccc(-n2c(O)c(/C=C/C=Nc3ccccc3)c(=O)[nH]c2=O)c1`, the Potency was 5.17 µM (active).

(Values after PubChem BioAssay AID651812 (National Center for Advancing Translational Sciences (NCATS), 2012).)
